These results are taken from PubChem BioAssay (NCATS).

The structures appear in SMILES notation. Records with an inconclusive call do not appear. Active and inactive are the calls of the source. Unless noted, calls come from the whole dose curve; as a rule, active = well fitted curve in the direction sought with a large enough effect; inconclusive = small, poorly fitted or top-dose-only effect, or another doubt; inactive = no such curve, though single readings can be large; an effect the other way counts as inactive or inconclusive.

Assay [1] has as its target Glucocorticoid receptor (Homo sapiens) (UniProt P04150). As to the kind of experiment: GR-GFP Redistribution (AID 450;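 active = compounds whose dose series gives a full or clear partial fitted curve of increased nuclear translocation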; note: potency is the fitted concentration of half-maximal effect). The settings on record: U2OS GR-GFP nuclear translocation, laser cytometry, 2 h.
Assay [2] has the same target. In words: GR-EFC Redistribution (AID 451; calls by dose curve; note: potency is the fitted concentration of half-maximal effect). The settings on record: CHO-K1 GR-EFC translocation, beta-gal luminescence, 2 h. In outline:
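CHO-K1 cells stably expressing nuclear-localized β-gal enzyme acceptor and GR fused C-terminally to the enzyme donor fragment; ligand-driven nuclear translocation restores β-gal by complementation. Compounds titrated up to 46 uM final, 2 h at 37 °C; luminescence read.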

The target of assay [3] is Mitogen-activated protein kinase 10 (Mus musculus) (UniProt Q61831). As to the kind of experiment: JNK3 AlphaScreen Assay (AID 530; active = well fitted curve in either direction with a large enough effect, not every such curve was filed as active;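 note: kinase came from lysate of stimulated human HepG2 cells; % is set by controls: 0 for no effect and ±100 for the full control effect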). The settings on record: JNK3 lysate, c-Jun phosphorylation; series mostly up to 57.1 µM. The method, boiled down: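 Phosphorylation of biotinylated GST-cJun(1-79) at Ser73 is measured by AlphaScreen proximity luminescence. Enzyme is JNK3 in HepG2 lysates activated with interleukin-1beta and tumor necrosis factor alpha; ATP is 10 uM final.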

The target of assay [4] is 3',5'-cyclic-AMP phosphodiesterase 4B (Homo sapiens) (UniProt Q07343). In words: qHTS Assay for Inhibitors of PDE-IV (AID 607; active = well fitted activation curve with a large enough effect in the main read-out, with a control signal flat, not every such curve was filed as active; note: % of control where 0% means no effect). The settings on record: HEK293 ACTOne CNG channel cells, membrane potential fluorescence; series mostly up to 22.9 µM. The method, boiled down:
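HEK293 ACTOne cells with CNG channel (1000/well), endogenous PDE4; membrane potential dye, compounds up to 22.9 uM final. Fluorescence Ex 535/Em 590; RO 20-1724 (100 uM final) as reference.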
(Quantitative high-throughput screening tests each substance at several concentrations.)

In assay [5] the target is Cytochrome P450 3A4 (Homo sapiens) (UniProt P08684). In words: qHTS Assay for Activators of Cytochrome P450 3A4 (AID 885). Note: nearly all actives have a fitted effect of over 65% in size. The settings on record: recombinant CYP3A4, Luciferin-PPXE luminescence, 60 min; series mostly up to 57.1 µM. The method, boiled down: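 Human CYP3A4 dealkylates Luciferin-PPXE to luciferin, which luciferase detection converts to light. Substrate was at its KM (25uM), buffer 200mM KPO4, reaction 60 min at RT.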

Assay [6] addresses DNA dC->dU-editing enzyme APOBEC-3G (Homo sapiens) (UniProt Q9HC16). As to the kind of experiment: qHTS for inhibitors of Vif-A3G interactions: Validation (AID 588379). Note: 0% is about no effect. The settings on record: Vif-A3G protein interaction assay; series mostly up to 46.1 µM. The method, boiled down: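 Yellow fluorescence (Ex 488, Em 500-530) of Vif-coexpressing HeLa A3G-eYFP cells, scanned by Acumen cytometer, reports blocked A3G degradation. Cells plated at 700/well overnight at 37 deg C before compound addition, then a further overnight compound incubation at 37 deg C.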

Assay [7] concerns Zika virus NS2B-NS3 protease. In words: Primary screen GU AMC qHTS for Zika virus inhibitors (AID 1347154).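 Note: 0% = no-inhibitor control and -100% = no-enzyme control; nearly all actives have a fitted effect of over 70% in size.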 The settings on record: Zika NS2B-NS3 unlinked protease, AMC fluorogenic substrate; series mostly up to 54.1 µM. The method, boiled down: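 Unlinked Zika NS2B hydrophilic domain/NS3 protease domain noncovalent complex (25 nM final) in 10 mM Tris-HCl pH 8.0, 0.01% Tween 20, with AMC peptide substrate. Fluorescence (ex 340, em 450 nm) change over 15 min, room temperature; percent inhibition fitted to 4-parameter Hill equation.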

Assay [8] in a line: Primary qHTS for small molecule stabilizers of the endoplasmic reticulum resident proteome: Secreted ER Calcium Modulated Protein (SERCaMP) assay (AID 1508630). Note: % is set by controls: 0 for no effect and ±100 for the full control effect. The settings on record: SH-SY5Y GLuc-SERCaMP (Gaussia luciferase released on ER calcium loss) secretion, thapsigargin, luminescence; series mostly up to 38.4 µM. In outline:
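The SH-SY5Y reporter protocol was run at 3 concentrations up to 38.3 uM (primary) or 11 concentrations (follow-up): 16 h compound, 100 nM thapsigargin for 4 h, then extracellular luciferase luminescence.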

Assay [9] is described as follows: qHTS profiling for inhibitors of Plasmodium falciparum (3D7) proliferation (AID 743322; call rule not given here;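 note: infected erythrocytes exposed to compound for 72 h before lysis; 100% = DMSO vehicle wells and 0% = 0.29 µM artemisinin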). The settings on record: P. falciparum 3D7 proliferation; at 28.7 µM (top of the series). In outline:
(§1)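 Parasite DNA was quantified by SYBR Green I fluorescence (ex 485, em 535 nm) after overnight lysis in saponin/Triton buffer at room temperature. Cultures at 0.3% parasitemia and 2.5% hematocrit were first exposed to compound for 72 h at 37 C; signals were normalised to artemisinin (0.29 uM) and vehicle wells.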

The nature of assay [10]: qHTS profiling for inhibitors of Plasmodium falciparum (DD2) proliferation (AID 743323; call rule not given here). The settings on record: lower = more inhibition; at 28.7 µM (top of the series). The method, boiled down: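 P. falciparum Dd2-infected erythrocytes (0.3% parasitemia, 2.5% hematocrit) exposed 72 h at 37 C, 5% CO2. Lysis with SYBR Green, overnight at room temperature, fluorescence 485/535 nm; normalized to 0.29 uM artemisinin and DMSO.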

Assay [11] is described as follows: qHTS profiling for inhibitors of Plasmodium falciparum (HB3) proliferation (AID 743324).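 Note: 100% = DMSO vehicle wells and 0% = artemisinin-treated control wells.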 The settings on record: Plasmodium falciparum HB3 blood-stage proliferation; at 28.7 µM (top of the series). In outline: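 SYBR Green fluorescence (485 ex/535 em) of lysed cultures, incubated overnight at room temperature in the dark, quantifies parasite DNA. Infected erythrocytes at 0.3% parasitemia and 2.5% hematocrit were exposed 72 h; values normalized to DMSO and 0.29 uM artemisinin controls.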

The target of assay [12] is Cytochrome P450 3A4 (Homo sapiens) (UniProt P08684). In words: qHTS Assay for Inhibitors and Substrates of Cytochrome P450 3A4 (AID 884). Note: % is set by controls: 0 for no effect and ±100 for the full control effect; nearly all actives have a fitted effect of over 50% in size. The settings on record: recombinant CYP3A4, Luciferin-PPXE luminescence; series mostly up to 57.1 µM. In outline:
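Luminescent readout of luciferin produced by CYP3A4 (20 nM) dealkylation of Luciferin-PPXE, 25 uM (its KM). NADPH-driven reaction ran 60 min at RT after 10 min compound preincubation; data scaled to 57 uM ketoconazole as 100% inhibition.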

The nature of assay [13]: qHTS profiling of the MIPE4 collection as inhibitors of Plasmodium falciparum (DD2) proliferation (AID 743345; call rule not given here). The settings on record: P. falciparum Dd2 in erythrocytes, SYBR Green DNA, 72 h; at 28.5 µM (top of the series). The method, boiled down: as §1
Assay [14] is described as follows: qHTS profiling of the MIPE4 collection as inhibitors of Plasmodium falciparum (HB3) proliferation (AID 743347; call rule not given here;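 note: plate controls were DMSO vehicle wells for no effect and artemisinin wells for full effect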). The settings on record: P. falciparum HB3 in erythrocytes, SYBR Green DNA, 72 h; at 28.5 µM (top of the series). In outline:
as §1

Glucocorticoid receptor (Homo sapiens), sequence (P04150 whole entry, looked up): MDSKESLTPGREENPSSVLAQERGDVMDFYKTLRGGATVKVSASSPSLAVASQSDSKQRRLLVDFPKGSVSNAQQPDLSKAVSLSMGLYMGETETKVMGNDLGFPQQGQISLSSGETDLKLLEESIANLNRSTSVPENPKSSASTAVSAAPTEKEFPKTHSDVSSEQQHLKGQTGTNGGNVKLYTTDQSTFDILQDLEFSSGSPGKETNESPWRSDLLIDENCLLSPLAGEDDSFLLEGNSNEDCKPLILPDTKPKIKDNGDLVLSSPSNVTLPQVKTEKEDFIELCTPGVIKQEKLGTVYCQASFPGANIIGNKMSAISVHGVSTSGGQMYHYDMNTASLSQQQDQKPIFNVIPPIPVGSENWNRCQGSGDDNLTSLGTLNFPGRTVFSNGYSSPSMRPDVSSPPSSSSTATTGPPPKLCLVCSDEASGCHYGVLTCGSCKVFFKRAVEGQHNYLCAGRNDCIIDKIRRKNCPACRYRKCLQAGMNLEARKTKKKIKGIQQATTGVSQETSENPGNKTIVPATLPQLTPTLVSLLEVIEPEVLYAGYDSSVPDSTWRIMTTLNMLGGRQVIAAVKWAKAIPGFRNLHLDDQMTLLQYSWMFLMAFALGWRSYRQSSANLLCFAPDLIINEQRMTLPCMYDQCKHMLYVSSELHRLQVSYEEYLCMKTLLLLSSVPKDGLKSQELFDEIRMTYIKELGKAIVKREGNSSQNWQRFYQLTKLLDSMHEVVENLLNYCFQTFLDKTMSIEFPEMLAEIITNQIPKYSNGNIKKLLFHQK
Cytochrome P450 3A4 (Homo sapiens), sequence (P08684 whole entry, looked up): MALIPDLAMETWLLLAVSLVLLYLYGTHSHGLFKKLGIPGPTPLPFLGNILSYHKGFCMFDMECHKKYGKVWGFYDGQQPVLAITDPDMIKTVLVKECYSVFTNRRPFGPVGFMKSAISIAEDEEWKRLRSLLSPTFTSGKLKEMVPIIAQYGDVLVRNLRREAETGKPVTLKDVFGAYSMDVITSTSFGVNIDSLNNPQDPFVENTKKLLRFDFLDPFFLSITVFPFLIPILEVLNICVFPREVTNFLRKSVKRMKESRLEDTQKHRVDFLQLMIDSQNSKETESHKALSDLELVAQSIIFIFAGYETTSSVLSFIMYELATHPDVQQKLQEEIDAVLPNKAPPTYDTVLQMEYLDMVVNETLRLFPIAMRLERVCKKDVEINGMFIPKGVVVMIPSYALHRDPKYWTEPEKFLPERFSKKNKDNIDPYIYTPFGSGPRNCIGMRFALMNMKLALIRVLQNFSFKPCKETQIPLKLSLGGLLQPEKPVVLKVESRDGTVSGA
3',5'-cyclic-AMP phosphodiesterase 4B (Homo sapiens), sequence (Q07343 whole entry, looked up): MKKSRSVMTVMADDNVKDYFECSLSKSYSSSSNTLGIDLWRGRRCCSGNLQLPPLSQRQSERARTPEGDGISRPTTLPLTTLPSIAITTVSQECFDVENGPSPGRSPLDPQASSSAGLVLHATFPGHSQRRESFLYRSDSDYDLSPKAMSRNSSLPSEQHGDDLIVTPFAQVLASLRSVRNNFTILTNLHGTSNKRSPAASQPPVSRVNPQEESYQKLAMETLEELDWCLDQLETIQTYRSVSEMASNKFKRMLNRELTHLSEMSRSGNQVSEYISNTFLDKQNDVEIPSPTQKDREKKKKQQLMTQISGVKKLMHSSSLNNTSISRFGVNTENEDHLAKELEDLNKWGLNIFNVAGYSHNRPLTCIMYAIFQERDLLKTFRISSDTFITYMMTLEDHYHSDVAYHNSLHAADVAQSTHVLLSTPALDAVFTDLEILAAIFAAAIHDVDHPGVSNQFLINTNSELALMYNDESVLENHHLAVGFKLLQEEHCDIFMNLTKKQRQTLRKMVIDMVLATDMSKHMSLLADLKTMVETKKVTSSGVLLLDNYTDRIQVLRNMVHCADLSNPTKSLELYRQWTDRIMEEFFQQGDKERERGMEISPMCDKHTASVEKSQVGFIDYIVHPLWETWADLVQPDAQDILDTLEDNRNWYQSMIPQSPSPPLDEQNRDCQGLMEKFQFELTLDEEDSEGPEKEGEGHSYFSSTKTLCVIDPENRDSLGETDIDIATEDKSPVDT
DNA dC->dU-editing enzyme APOBEC-3G (Homo sapiens), sequence (Q9HC16 whole entry, looked up): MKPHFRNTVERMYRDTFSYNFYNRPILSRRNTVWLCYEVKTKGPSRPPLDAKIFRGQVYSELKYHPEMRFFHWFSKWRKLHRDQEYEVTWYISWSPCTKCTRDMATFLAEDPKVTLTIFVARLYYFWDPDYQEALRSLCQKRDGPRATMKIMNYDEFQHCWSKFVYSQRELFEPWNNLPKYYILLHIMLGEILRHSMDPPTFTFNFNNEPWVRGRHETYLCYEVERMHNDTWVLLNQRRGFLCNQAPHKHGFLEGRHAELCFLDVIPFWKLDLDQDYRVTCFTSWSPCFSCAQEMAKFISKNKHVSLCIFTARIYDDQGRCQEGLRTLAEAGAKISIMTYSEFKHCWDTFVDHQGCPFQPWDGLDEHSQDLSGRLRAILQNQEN

Turning to `N[C@@H](C(=O)O)c1cc(O)ccc1Cl`, the Potency in assay [1] and in [2] was > 46 µM (inactive) in each case. The Potency result in assay [3], in assay [4], in assay [5], in [6], in assay [7] and in assay [8] was “inactive” each time.
`NCCCCCCNS(=O)(=O)c1ccc2c(Cl)cccc2c1`: the Potency in assay [2] was > 46 µM (inactive). In addition, the Potency result in assay [3], in [7] and in [8] was “inactive” in each case.
With `O=C(c1ccccc1)[C@@H]1O[C@H]1c1ccc(-c2ccccc2)cc1`, the Potency in [1] is > 46 µM (inactive). For the same compound, the Potency entry in [3], in assay [6], in assay [7] and in [8] was “inactive” each time.
With `OC[C@H]1OC([S-])[C@H](O)[C@@H](O)[C@H]1O.[Au+]` (some centres undefined), the remaining parasite growth % (stronger effect = lower value) in assay [9] came to 86.3%. In [10], the activity, percent of control was 98.2%. In addition, the remaining proliferation (% of control), lower = more inhibition in assay [11] turned out to be 78.1%. Moreover, the Potency result in assay [7] and in assay [8] was “inactive” throughout.
Regarding `Cc1c(-c2ccc(Cl)cc2)noc1C1CCN(CCc2ccccc2)CC1`, the Potency in assay [1] and in [2] was > 46 µM (inactive) each time. Also, the Potency entry in assay [4], in assay [6], in assay [7] and in assay [8] was “inactive” each time.
Take `Cn1ccc2cc(NC(=O)Nc3cccnc3)ccc21`: the Potency in assay [1] and in assay [2] was > 46 µM (inactive) throughout. Moreover, the Potency entry in assay [4], in assay [6], in [7] and in assay [8] was “inactive” each time.
On to `c1ccc(CN2CCC3(CCc4ccccc43)CC2)cc1`, for which the Potency in [1] and in [2] was > 46 µM (inactive) throughout. In addition, the Potency result in assay [6], in [7] and in [8] was “inactive” in each case.
Turning to `COc1ccccc1N1CCN(CCn2c(=O)[nH]c3c([nH]c4ccccc43)c2=O)CC1`, the Potency in assay [1] and in assay [2] was > 46 µM (inactive) throughout. For the same compound, the Potency entry in [3], in [4], in assay [5], in assay [6], in assay [7] and in assay [8] was “inactive” in each case.
Consider `CN1c2cc3c(cc2N=C(c2ccc(C(=O)O)cc2)c2ccccc21)C(C)(C)CCC3(C)C`, for which the Potency result in assay [12], in assay [7] and in assay [8] was “inactive” in each case.
`C[C@H](CCC(=O)O)[C@H]1CCC2C3CC[C@@H]4C[C@H](O)CC[C@]4(C)C3CC[C@@]21C` (some centres undefined) showed a parasite growth remaining, % of DMSO control (lower = more inhibition) in assay [13] of 97.2%. The growth, % of control in assay [14] turned out to be 98.2%. Also, the Potency result in assay [7] and in assay [8] was “inactive” in each case.
